# Target: MAP4K4
# Assay: pooled miR-30 sensor sort-seq; sequence = guide strand
# Details: shRNA
# Also: reference of the scale not given here.
row,Sequence,sensor-assay potency score (higher = more potent)
1,TTGACCACTGAGCCTTTCCGGG,-1.11
2,TTTGATGCTACACTGGATCATA,-0.597
3,TTCTCTTTCAACTCTCCTCTTT,-0.401
4,TAGATCACTTTCAACCTCTGGC,0.492
5,TTCTTGTTCTCTCCTTCGCTGT,-0.84
6,TAGAACTACATCCTTGGTGATC,-1.1
7,TTTGTTGAAATCGTCTTCGGTT,0.0416
8,TAGACTTGTCCATAGGTGCCAT,-0.0714
9,TTGTATTTACGAATCTCCGGGG,-0.365
10,TTGCCTTTTATATTCTTCCTGC,-0.0293
11,TACATCATCATGGACAATCATG,-1.13
12,TTATAGACTTGTCCATAGGTGC,-0.62

# Target: MAPK4
# Assay: as above
# Details: shRNA
row,Sequence,sensor-assay potency score (higher = more potent)
1,TAAGTTTCTAATGTGTTGCAGG,-0.429
2,TGAACTTGAACAGCTCACCCTG,-0.313
3,TTAAAGAAAAAACAAAACCCAA,-1.11
4,TTGCTGATTAGATTTAAGGTGC,-0.432
5,TACCACTTTGTTACCAACCCTT,-0.102

# Source: the OligoGym collection
